# Source: PubChem BioAssay (NCATS)
# Values joined by “and” are separate entries in the source; they are usually repeats but may differ in a detail not shown here. Identical values can stand only once. Results filed as inconclusive are left out. Active and inactive are the calls of the source. Unless noted, the call rests on the fitted dose curve; in most records, active means well fitted inhibition curve with a large enough effect; inconclusive means small, poorly fitted or top-dose-only effect; inactive means no such curve, though single readings can be large or run the other way.
# Assays:
# [1] = target: Cytochrome P450 2D6 (Homo sapiens) (UniProt P10635); assay: qHTS Assay for Inhibitors and Substrates of Cytochrome P450 2D6 (AID 891); further: nearly all actives have a fitted effect of over 60% in size; further: potency means the concentration at half of the fitted maximal effect
# In short: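 Luminescent read-out of luciferin formed by 5 nM human CYP2D6 demethylating 30 uM Luciferin-ME EGE (Km level) over 60 min at room temperature after NADPH regeneration addition. Data normalized to full inhibition by 1.43 uM quinidine.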
# [2] = target: Estrogen receptor (Homo sapiens) (UniProt P03372); assay: qHTS assay for small molecule antagonists of estrogen receptor alpha signaling (AID 588513; active means well fitted curve in the direction sought with a large enough effect in the signal ratio, with a control signal flat, not every such curve was filed as active; the % refers to the signal ratio; further: on the % scale 0 is the no-effect control and ±100 the full control effect)
# In short: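 ER-alpha-UAS-bla GripTite HEK 293 cells in 2% charcoal/dextran-treated FBS medium; compounds titrated (1:2, duplicate), then stimulated with 0.5 nM 17-beta-estradiol for 18 h at 37C. CCF4 beta-lactamase fluorescence; Hill-fit IC50 and efficacy.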
# [3] = target: Estrogen receptor (Homo sapiens) (UniProt P03372); assay: qHTS assay for small molecule agonists of estrogen receptor alpha signaling (AID 588514; calls by dose curve;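 further: 0% = vehicle only and 100% = reference agonist; nearly all actives have a fitted effect of over 70% in size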)
# In short: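 Efficacy is expressed against 20 nM 17-beta-estradiol (100%) and DMSO basal (0%); EC50 from Hill equation. Assay: beta-lactamase reporter in ER-alpha-UAS-bla HEK 293 cells, 18 h compound incubation, CCF4 detection.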
# [4] = target: Bile acid receptor (Homo sapiens) (UniProt Q96RI1); assay: qHTS assay for small molecule antagonists of farnesoid X receptor signaling (AID 588526; calls by dose curve; further: on the % scale 0 is the no-effect control and ±100 the full control effect)
# In short: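 Beta-lactamase reporter antagonist mode: HEK293T FXR-UAS-bla cells, titrated compound, CDCA stimulation, 16 h 37 C, CCF4 dye 2 h RT. Data normalized to CDCA 50 uM and DMSO; Hill-fit IC50.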
# [5] = target: Glucocorticoid receptor (Homo sapiens) (UniProt P04150); assay: qHTS assay for small molecule agonists of glucocorticoid receptor signaling (AID 588532; active means well fitted curve in the direction sought with a large enough effect in the signal ratio, with a control signal flat; the % refers to the signal ratio;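 further: 100% = dexamethasone at 0.1 µM and 0% = DMSO only wells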); conditions: HeLa MMTV-bla, beta-lactamase ratio, agonist, 18 h; stronger effect = higher value; percent of dexamethasone control, DMSO zero
# In short: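 Using MMTV-bla HeLa cells in medium with 1% stripped FBS and 25 mM HEPES, compounds were titrated and incubated overnight-length (18 h). Beta-lactamase cleavage of CCF4 was quantified by dual-emission fluorescence.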
# [6] = target: Glucocorticoid receptor (Homo sapiens) (UniProt P04150); assay: qHTS assay for small molecule antagonists of glucocorticoid receptor signaling (AID 588533; active means well fitted inhibition curve with a large enough effect in the signal ratio, with a control signal flat, not every such curve was filed as active; the % refers to the signal ratio;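 further: cells stimulated with 2 nM dexamethasone as agonist; on the % scale 0 is the no-effect control and ±100 the full control effect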)
# In short: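 Antagonist-mode qHTS: compound titrations added to GRE-bla HeLa cells, then dexamethasone 2 nM final; 18 h, 37 C. CCF4 FRET fluorescence normalized to dexamethasone and DMSO; IC50 from Hill fit.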
# [7] = qHTS assay for small molecule antagonists of peroxisome proliferator-activated receptor delta signaling (AID 588535; active means well fitted inhibition curve with a large enough effect in the signal ratio, with a control signal flat, not every such curve was filed as active; the % refers to the signal ratio;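 on max response: cells co-treated with a PPAR-delta agonist as stimulator during compound exposure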); conditions: HEK293T PPARd-UAS-bla, beta-lactamase FRET ratio, 18 h; 460 nm channel
# In short: (§1)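 Titrations were run on PPAR-delta-UAS-bla HEK293T cells in charcoal/dextran-stripped serum, incubated 18 h at 37 C. CCF4 fluorescence (460/530 nm) after 2 h RT; Hill equation yields IC50 and maximal response.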
# [8] = target: Peroxisome proliferator-activated receptor delta (Homo sapiens) (UniProt Q03181); assay: as above
# In short: as §1
# [9] = target: Peroxisome proliferator-activated receptor gamma (Homo sapiens) (UniProt P37231); assay: qHTS assay for small molecule agonists of peroxisome proliferator-activated receptor gamma signaling (AID 588536; active means well fitted curve in the direction sought with a large enough effect in the signal ratio, with a control signal flat, not every such curve was filed as active; the % refers to the signal ratio;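 further: 0% = DMSO basal wells and 100% = rosiglitazone at 2 µM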)
# In short: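 Beta-lactamase reporter read-out: CCF4 fluorescence (ex 405, em 460/530 nm) after 2 h at RT. HEK293 GeneBLAzer cells were treated for 16 h at 37 C. Hill fits gave EC50 and efficacy versus 2 uM rosiglitazone (100%) and DMSO (0%).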
# [10] = target: Peroxisome proliferator-activated receptor gamma (Homo sapiens) (UniProt P37231); assay: qHTS assay for small molecule antagonists of peroxisome proliferator-activated receptor gamma signaling (AID 588537; active means well fitted inhibition curve with a large enough effect in the signal ratio, with a control signal flat, not every such curve was filed as active; the % refers to the signal ratio;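 further: reporter cells co-stimulated with 50 nM rosiglitazone agonist during compound treatment; % of control where 0% means no effect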)
# In short: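 Antagonist-mode β-lactamase reporter screen run as a titration series. HEK293 PPARγ-UAS-bla cells are stimulated with rosiglitazone (50 nM final) for 16 h, then CCF4 is read at 460/530 nm. Data are scaled between DMSO and rosiglitazone and fitted to the Hill equation.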
# [11] = qHTS assay for small molecule agonists of retinoid X receptor alpha signaling (AID 588544; calls by dose curve;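 on activation: 0% = DMSO basal wells and 100% = reference agonist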); conditions: HEK293T RXRa-UAS-bla, beta-lactamase reporter, 18 h; 530 nm emission
# [12] = target: Retinoic acid receptor RXR-alpha (Homo sapiens) (UniProt P19793); assay: as above
# [13] = qHTS assay for small molecule antagonists of retinoid X receptor alpha signaling (AID 588546); conditions: HEK293T RXRa-UAS-bla, beta-lactamase ratio, antagonist mode; measured here: W530 green channel, cytotoxicity proxy;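 further: cells stimulated with 9-cis-retinoic acid as agonist; on the % scale 0 is the no-effect control and ±100 the full control effect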
# In short: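 Beta-lactamase reporter inhibition, read as CCF4 fluorescence ratio (ex 405, em 460/530 nm) after 2 h at RT. HEK293T UAS-bla cells, 2500/well, were stimulated with 9-cis-RA at 500 or 100 nM final alongside test compound for 18 h at 37 C.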
# [14] = target: Thyroid hormone receptor beta (Homo sapiens) (UniProt P10828); assay: qHTS assay for small molecule antagonists of thyroid hormone receptor beta signaling (AID 588547; active means well fitted inhibition curve with a large enough effect in the signal ratio, with a control signal flat, not every such curve was filed as active; the % refers to the signal ratio); conditions: TR-UAS-bla HEK293, beta-lactamase ratio, antagonist mode, 18 h
# In short: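 Inhibition of T3-driven (0.4nM final) beta-lactamase reporter activity was measured over 0.59 nM to 92 uM compound after 18 h at 37 C. The cells were GripTite HEK293 TR-UAS-bla in charcoal/dextran-stripped serum, with CCF4 ratio read-out and IC50 from Hill fits.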
# [15] = qHTS assay for small molecule activators of the p53 signaling pathway (AID 651743; active means well fitted activation curve with a large enough effect in the signal ratio, not every such curve was filed as active; the % refers to the signal ratio; further: series mostly up to about 92 µM; % of control where 0% means no effect); conditions: HCT-116 p53RE-bla, beta-lactamase FRET ratio, 16 h; activation: stronger effect = higher value
# In short: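 After 16 hours compound treatment at 37 C, HCT-116 cells stably expressing p53RE-driven beta-lactamase were loaded with LiveBLAzer B/G FRET substrate for 2 hours at room temperature. Fluorescence intensity served as the p53 activation read-out.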
# [16] = qHTS assay for small molecule activators of the nuclear factor-kappa B (NF-kB) signaling pathway (AID 651749; active means well fitted activation curve with a large enough effect in the signal ratio; the % refers to the signal ratio; further: series mostly up to about 77 µM; % of control where 0% means no effect); conditions: NF-kB-bla ME-180 cells, beta-lactamase FRET ratio, 16 h; stronger effect = higher value
# In short: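 Activation measured after 16 hr compound treatment at 37C, 5% CO2, of 2,000 ME-180 cells/well stably expressing an NF-kB response element–driven beta-lactamase reporter, via FRET-disruption fluorescence.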
# [17] = target: Cytochrome P450 2C9 (Homo sapiens) (UniProt P11712); assay: qHTS Assay for Inhibitors and Substrates of Cytochrome P450 2C9 (AID 883); further: potency means the concentration at half of the fitted maximal effect; nearly all actives have a fitted effect of over 60% in size
# In short: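 Turnover of Luciferin-H (100uM, KM) by 10nM human CYP2C9 was measured over 60 min at 37C with NADPH regeneration; inhibitors and some substrates reduce luminescence. Data normalized to sulphaphenazole 57uM.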
# [18] = qHTS assay for small molecule agonists of the antioxidant response element (ARE) signaling pathway (AID 651741; active means well fitted activation curve with a large enough effect in the signal ratio; the % refers to the signal ratio; further: % of control where 0% means no effect)
# In short: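 Beta-lactamase reporter under ARE control in HepG2 cells, 2,000 per well, was induced by 16 h compound treatment at 37 C. Read-out was fluorescence from LiveBLAzer B/G FRET substrate after 2 h at room temperature.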
# Chain of Cytochrome P450 2C9 (Homo sapiens) (P11712 whole entry, looked up): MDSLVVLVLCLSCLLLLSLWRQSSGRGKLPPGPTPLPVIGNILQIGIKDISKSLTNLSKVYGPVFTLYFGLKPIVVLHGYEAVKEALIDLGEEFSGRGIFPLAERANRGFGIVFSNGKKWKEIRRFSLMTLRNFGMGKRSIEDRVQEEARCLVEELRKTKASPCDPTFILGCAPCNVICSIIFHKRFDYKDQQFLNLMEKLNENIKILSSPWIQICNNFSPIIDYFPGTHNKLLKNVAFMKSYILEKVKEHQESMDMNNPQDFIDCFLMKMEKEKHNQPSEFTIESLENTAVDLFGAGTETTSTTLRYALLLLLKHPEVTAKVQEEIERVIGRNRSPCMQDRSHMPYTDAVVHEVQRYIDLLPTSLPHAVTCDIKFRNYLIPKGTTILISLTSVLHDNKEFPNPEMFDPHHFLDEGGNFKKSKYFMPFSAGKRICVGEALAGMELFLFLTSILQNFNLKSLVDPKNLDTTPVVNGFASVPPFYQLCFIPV
# Chain of Cytochrome P450 2D6 (Homo sapiens) (P10635 whole entry, looked up): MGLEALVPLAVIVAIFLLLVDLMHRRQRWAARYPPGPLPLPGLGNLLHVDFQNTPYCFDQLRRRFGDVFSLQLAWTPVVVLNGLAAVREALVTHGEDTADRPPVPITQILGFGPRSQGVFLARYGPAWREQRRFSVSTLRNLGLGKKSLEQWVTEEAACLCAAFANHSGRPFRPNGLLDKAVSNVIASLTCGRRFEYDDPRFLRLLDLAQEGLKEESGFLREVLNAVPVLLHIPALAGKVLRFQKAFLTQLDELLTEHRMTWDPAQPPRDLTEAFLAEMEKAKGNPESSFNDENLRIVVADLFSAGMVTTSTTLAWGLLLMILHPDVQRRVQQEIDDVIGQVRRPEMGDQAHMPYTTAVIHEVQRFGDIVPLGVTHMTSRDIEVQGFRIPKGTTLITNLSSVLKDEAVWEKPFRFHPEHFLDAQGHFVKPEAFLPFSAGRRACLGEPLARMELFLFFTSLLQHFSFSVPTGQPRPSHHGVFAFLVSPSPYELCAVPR
# Chain of Thyroid hormone receptor beta (Homo sapiens) (P10828 whole entry, looked up): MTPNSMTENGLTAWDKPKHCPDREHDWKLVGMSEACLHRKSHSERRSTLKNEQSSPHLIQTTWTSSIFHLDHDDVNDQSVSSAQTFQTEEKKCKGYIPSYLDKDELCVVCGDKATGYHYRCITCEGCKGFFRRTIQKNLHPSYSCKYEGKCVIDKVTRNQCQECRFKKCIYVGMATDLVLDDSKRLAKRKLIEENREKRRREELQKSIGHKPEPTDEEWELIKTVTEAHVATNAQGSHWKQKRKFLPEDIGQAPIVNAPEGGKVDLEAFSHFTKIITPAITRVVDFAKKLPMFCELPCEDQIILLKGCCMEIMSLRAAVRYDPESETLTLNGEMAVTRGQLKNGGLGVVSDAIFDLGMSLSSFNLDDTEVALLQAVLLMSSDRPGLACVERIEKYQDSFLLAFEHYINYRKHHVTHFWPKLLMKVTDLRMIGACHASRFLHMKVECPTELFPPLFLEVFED
# Chain of Peroxisome proliferator-activated receptor gamma (Homo sapiens) (P37231 whole entry, looked up): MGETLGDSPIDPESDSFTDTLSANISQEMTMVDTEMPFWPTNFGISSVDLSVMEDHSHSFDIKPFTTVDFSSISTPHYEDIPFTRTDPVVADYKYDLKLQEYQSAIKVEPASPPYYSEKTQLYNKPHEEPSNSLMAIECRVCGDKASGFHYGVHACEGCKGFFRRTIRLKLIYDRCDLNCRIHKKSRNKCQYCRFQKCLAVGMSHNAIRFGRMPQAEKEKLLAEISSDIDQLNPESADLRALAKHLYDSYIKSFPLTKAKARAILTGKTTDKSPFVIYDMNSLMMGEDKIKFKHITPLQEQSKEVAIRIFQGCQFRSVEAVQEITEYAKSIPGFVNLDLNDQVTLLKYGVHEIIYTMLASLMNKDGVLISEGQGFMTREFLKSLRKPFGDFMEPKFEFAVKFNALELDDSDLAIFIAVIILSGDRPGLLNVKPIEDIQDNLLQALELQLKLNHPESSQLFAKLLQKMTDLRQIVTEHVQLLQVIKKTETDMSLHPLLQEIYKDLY
# Chain of Glucocorticoid receptor (Homo sapiens) (P04150 whole entry, looked up): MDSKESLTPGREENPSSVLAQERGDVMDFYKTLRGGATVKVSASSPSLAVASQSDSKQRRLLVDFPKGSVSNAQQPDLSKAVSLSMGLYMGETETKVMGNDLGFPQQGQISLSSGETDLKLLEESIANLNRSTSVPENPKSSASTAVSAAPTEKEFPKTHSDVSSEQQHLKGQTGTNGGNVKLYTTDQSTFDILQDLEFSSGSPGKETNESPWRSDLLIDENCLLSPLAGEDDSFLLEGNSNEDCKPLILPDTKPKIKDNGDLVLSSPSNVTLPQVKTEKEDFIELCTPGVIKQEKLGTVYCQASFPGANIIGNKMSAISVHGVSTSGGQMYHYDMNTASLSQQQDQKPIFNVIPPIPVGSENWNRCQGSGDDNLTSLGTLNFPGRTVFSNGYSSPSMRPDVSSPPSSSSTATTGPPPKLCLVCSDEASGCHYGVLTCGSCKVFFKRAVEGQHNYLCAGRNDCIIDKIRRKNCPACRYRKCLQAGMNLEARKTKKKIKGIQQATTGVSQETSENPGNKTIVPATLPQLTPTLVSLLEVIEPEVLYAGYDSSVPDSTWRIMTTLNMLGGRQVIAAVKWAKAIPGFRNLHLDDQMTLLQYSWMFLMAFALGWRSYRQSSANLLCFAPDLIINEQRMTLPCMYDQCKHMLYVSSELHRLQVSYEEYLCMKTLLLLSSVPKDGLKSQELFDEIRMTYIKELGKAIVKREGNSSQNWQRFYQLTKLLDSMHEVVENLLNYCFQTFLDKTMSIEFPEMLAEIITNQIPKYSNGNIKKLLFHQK
# Chain of Estrogen receptor (Homo sapiens) (P03372 whole entry, looked up): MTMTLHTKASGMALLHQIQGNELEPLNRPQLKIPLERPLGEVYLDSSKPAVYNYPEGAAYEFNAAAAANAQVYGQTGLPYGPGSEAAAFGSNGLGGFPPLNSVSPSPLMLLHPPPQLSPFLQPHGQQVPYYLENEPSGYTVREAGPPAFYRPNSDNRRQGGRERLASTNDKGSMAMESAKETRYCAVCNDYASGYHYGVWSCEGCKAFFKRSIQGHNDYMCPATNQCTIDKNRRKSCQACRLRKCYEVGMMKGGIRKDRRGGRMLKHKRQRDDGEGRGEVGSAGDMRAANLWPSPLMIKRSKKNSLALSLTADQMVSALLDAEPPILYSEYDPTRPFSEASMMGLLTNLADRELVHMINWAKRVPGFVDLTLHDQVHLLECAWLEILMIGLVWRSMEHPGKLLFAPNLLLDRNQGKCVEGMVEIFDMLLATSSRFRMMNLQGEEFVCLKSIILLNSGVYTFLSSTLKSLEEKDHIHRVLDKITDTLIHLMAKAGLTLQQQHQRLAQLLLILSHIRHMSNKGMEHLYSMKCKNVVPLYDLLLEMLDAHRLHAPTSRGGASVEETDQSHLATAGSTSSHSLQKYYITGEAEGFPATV
# Chain of Retinoic acid receptor RXR-alpha (Homo sapiens) (P19793 whole entry, looked up): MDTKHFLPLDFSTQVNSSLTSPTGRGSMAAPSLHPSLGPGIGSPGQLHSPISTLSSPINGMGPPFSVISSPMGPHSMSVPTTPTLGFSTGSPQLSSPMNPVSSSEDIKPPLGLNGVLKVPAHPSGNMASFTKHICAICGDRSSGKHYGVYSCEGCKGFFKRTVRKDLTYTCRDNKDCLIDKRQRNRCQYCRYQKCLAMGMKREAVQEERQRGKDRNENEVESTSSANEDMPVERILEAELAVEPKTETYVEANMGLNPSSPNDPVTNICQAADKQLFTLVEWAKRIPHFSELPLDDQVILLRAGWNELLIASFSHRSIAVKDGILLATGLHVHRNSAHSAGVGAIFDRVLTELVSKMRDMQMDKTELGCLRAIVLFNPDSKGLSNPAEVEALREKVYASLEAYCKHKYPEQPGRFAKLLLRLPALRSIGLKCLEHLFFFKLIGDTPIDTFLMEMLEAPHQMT
# Chain of Bile acid receptor (Homo sapiens) (Q96RI1 whole entry, looked up): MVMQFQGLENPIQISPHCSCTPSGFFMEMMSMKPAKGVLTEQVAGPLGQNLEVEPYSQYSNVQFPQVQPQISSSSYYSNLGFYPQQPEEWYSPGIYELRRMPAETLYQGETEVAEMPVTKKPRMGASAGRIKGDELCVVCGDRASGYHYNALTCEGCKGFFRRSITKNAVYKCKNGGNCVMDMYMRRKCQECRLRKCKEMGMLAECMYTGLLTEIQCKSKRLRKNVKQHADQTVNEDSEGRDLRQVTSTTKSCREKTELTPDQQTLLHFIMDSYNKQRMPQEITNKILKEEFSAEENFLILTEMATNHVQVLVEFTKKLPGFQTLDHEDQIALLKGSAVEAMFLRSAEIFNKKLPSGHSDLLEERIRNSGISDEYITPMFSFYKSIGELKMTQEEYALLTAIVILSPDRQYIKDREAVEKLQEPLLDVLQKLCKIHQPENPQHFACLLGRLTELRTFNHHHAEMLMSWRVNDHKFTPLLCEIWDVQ
# Chain of Peroxisome proliferator-activated receptor delta (Homo sapiens) (Q03181 whole entry, looked up): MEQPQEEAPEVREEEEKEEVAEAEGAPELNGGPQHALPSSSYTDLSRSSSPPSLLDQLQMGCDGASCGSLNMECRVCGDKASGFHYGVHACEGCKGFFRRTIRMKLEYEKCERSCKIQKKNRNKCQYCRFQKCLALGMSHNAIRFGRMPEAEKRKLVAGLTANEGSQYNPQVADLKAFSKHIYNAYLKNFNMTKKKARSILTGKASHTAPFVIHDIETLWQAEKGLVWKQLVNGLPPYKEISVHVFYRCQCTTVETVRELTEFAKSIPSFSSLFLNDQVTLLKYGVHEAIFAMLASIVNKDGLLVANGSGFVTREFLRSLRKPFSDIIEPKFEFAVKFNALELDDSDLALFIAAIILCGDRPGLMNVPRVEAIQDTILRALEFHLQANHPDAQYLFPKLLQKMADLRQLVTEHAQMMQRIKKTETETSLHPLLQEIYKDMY
structure (smiles),measurement,setting,value
CCC[C@@H]1C[C@@]1(CCC)C(NC(=O)c1ccco1)c1ccc(Cl)cc1 (stereo not given in full),Potency,[1],3.98 µM (active)
OC1c2ccccc2-c2nc3ccccc3cc21 (stereo not given),Potency,[1],20 µM (active)
CC[C@@H]1OC(=O)[C@@H](C)[C@H](O[C@@H]2C[C@@](C)(OC)[C@@H](O)[C@H](C)O2)[C@H](C)[C@H](O[C@@H]2O[C@@H](C)C[C@@H](N(C)C)[C@H]2O)[C@@](C)(O)C[C@H](C)C(=O)[C@@H](C)[C@H](O)[C@@]1(C)O,Potency,[1],inactive
Cc1cccc(O)c1C,Potency,[2],inactive
same,outcome,[3],inactive
same,Potency,[4],inactive
same,activation,[5],5.02% (inactive)
same,Potency,[6],inactive
same,max response,[7],-7.79%
same,outcome,[8],inactive
same,outcome,[9],inactive
same,Potency,[10],inactive
same,max response,[11],-18.7%
same,outcome,[12],inactive
same,max response,[13],10.3%
same,activity change % (negative = inhibition),[14],4.76% (inactive)
same,activation,[15],-2.61% (inactive)
ClC1=C(Cl)C(Cl)(Cl)C(Cl)=C1Cl,Potency,[2],inactive
same,outcome,[3],inactive
same,activation,[5],4.1% (inactive) and -7.79% (inactive)
same,outcome,[9],inactive
same,Potency,[10],inactive
same,max response,[11],-6.21% and -5.28%
same,outcome,[12],inactive
same,max response,[13],5.17% and -3.52%
same,activity change % (negative = inhibition),[14],-17.2% (inactive) and -1.82% (inactive)
same,activation,[16],-0.183% (inactive) and -0.468% (inactive)
CCC/C=C(\CCC)C(NC(=O)c1ccc(C(F)(F)F)cc1)c1ccccc1 (stereo not given),Potency,[1],7.94 µM (active)
CC(C)c1cccc2c([Si](C)(C)C)c3c(nc12)-c1cccc(=O)n1C3,Potency,[17],2 µM (active)
CCC/C=C(\CCC)C(NS(=O)(=O)c1ccc(Cl)cc1)c1ccccc1 (stereo not given),Potency,[17],2.51 µM (active)
CCC/C=C(\CCC)C(NS(=O)(=O)c1cccs1)c1ccc(C(=O)OC)cc1 (stereo not given),Potency,[17],2 µM (active)
same,Potency,[1],6.31 µM (active)
COC(=O)[C@H](C)[C@H]1C[C@]1(C)[C@H](NC(=O)OCc1ccccc1)c1ccccc1,Potency,[17],2 µM (active)
CCC/C=C(\CCC)C(NC(=O)OCC(C)C)c1ccc(C(=O)OC)cc1 (stereo not given),Potency,[17],3.98 µM (active)
CCCCCC/C(C=O)=C\c1ccccc1,Potency,[4],inactive
same,activation,[5],-2.77% (inactive)
same,max response,[7],24.4%
same,outcome,[8],inactive
same,outcome,[9],inactive
same,max response,[11],3.46%
same,outcome,[12],inactive
same,max response,[13],10.6%
same,activity change % (negative = inhibition),[14],8.8% (inactive)
same,Potency,[18],inactive
same,activation,[16],-0.556% (inactive)
